# Compounds with a hit are over-represented: about 2.4% of the library has one in this group of screens.
# M1 ag: human M1 muscarinic receptor agonism; P11229; CHO-K1 hM1, Fluo-8 calcium fluorescence, agonist mode; 0% DMSO, 100% acetylcholine EC100; activation, % at 3 µM; hit rate 0.33% among 360,000; AID 588814;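 active = activation above the run's mean compound activation plus 3 SD, cut at about 16% in these data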;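 also: peak over basal fluorescence ratio within a 140 s kinetic read after compound addition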
# Target sequence (P11229 whole entry, looked up): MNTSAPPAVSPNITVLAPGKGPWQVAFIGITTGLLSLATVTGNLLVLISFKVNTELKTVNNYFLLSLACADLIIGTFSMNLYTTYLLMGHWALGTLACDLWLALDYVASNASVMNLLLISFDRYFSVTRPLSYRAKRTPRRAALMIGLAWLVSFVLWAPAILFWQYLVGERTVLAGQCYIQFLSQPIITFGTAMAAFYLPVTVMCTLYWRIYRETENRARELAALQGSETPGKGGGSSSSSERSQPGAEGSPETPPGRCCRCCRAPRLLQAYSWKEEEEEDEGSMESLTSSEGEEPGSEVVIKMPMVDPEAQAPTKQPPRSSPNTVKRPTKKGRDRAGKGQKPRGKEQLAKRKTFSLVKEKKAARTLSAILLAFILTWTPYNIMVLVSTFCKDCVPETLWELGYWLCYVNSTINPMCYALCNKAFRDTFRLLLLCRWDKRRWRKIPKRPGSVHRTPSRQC
# CHRM1 antagonist: antagonists of human M1 muscarinic receptor; P11229; CHO-K1 hM1, Fluo-8 calcium fluorescence, ACh EC80 antagonist; inhibition, % at 3 µM; hit rate 1.3% among 360,000; AID 588852;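 active = percent inhibition above its own plate's cutoff, namely the mean of that plate's compound wells plus 3 SD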;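 also: peak over basal fluorescence ratio during 140 s after agonist addition; 0% = ACh EC80 plus DMSO and 100% = DMSO alone without agonist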
# CHO-K1 Ca antag: nonselective inhibitor or artifact in parental CHO-K1 cells; ATP-induced calcium, Fluo-8 fluorescence; inhibition, % at 3 µM; hit rate 0.6% among 360,000; AID 602250;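 active = inhibition above a per-plate cutoff, the plate's mean sample inhibition plus 3 SD, cut at about 24% in these data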;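 also: 0% = DMSO plus EC80 ATP and 100% = DMSO alone without ATP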
# M1 ag parental: nonselective activator or artifact in parental CHO-K1 cells. Fluo-8 calcium fluorescence; scaled to maximal ATP response, vehicle zero. activation, % at 3 µM. hit rate 0.48% among 360,000; in the data active = activation above about 15%;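 also: untransfected CHO-K1 host cells lacking M1 receptor as counterscreen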
# M1 PAM: potentiates human M1 receptor response to acetylcholine; P11229; CHO-K1 hM1, Fluo-8 calcium fluorescence, ACh EC20; 0% = ACh EC20, 100% = maximal ACh; activation, % at 3 µM; hit rate 0.088% among 360,000; AID 588819; in the data active = activation above about 19%, passing the limit was not always enough
# CHO-K1 Ca PAM: counter-screen for M1 PAMs: effect in parental CHO-K1 cells | hit rate 0.02% among 360,000 | ATP EC20, Fluo-8 calcium fluorescence; 0% at ATP EC20, 100% at ATP max | activation, % at 3 µM;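 active = activation above the run cutoff, the mean activation of all test compounds plus 3 SD, cut at about 40% in these data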;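 also: peak over basal fluorescence ratio in a 140 s read after ATP addition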
# An asterisk follows results filed as active.
SMILES,M1 ag,CHRM1 antagonist,CHO-K1 Ca antag,M1 ag parental,M1 PAM,CHO-K1 Ca PAM
O=[N+]([O-])c1ccccc1/C=N\N1CCN(c2ccccc2)CC1,-7.0,-0.3,1.4,27.8*,-11.7,7.0
Cc1cc(Cl)ccc1OCC(O)CNCCc1ccc(S(N)(=O)=O)cc1 (stereo unspecified),0.1,43.1*,1.6,0.6,-15.6,-2.7
COC(=O)c1cc2c(C)c(C)c3ccccn3c-2c1C(=O)OC,-3.2,-4.6,0.5,1.2,4.9,9.9
O=C(Cc1ccccc1)N1CCc2ccccc21,-6.8,-5.0,-4.8,-0.3,8.0,14.4
C[C@@H]1CN(Cc2nc(-c3cnccn3)no2)C[C@H](C)O1,-3.4,9.5,-0.7,24.1*,-0.9,11.0
CC(=NNc1nc2ccccc2s1)c1ncccn1,4.7,4.2,27.4*,8.6,2.2,2.0
c1nc(NCCN2CCOCC2)c2c3c(sc2n1)CCCCC3,-2.6,2.5,5.4,-0.3,-1.3,-4.3
Cc1ccc(-c2nn3cnnc3c3ccccc23)cc1C,-3.8,-13.8,24.3*,0.2,7.3,-3.8
CC1Cc2nc(SCC(=O)c3ccccc3)n(Cc3ccccc3)c(=O)c2S1 (stereo unspecified),-7.0,3.8,-4.1,1.0,-2.3,13.1
Cn1c(-c2ccc3c(c2)OCO3)cnc1NCc1ccccc1,-6.6,10.2,-2.4,3.4,-21.1,-6.8
Cc1cccc(CN2C(=O)N/C(=C/c3ccc(C)s3)C2=O)c1,-0.6,-1.9,-4.4,1.5,3.1,11.8
COc1cc(NC(=O)c2ccno2)cc(C(=O)Nc2cccc(C(F)(F)F)c2)c1,9.2,30.6*,12.4,17.3*,-20.7,-13.8
Cc1sc2ncn(CC(=O)NCC(=O)N3CCN(c4ccccc4F)CC3)c(=O)c2c1C,-1.1,-9.9,3.5,0.0,6.1,21.9
CCOC(=O)C1(Cc2ccccc2)CCCN(Cc2cnn(CC)c2)C1 (stereo unspecified),-5.0,-15.7,-13.7,-0.1,9.3,15.2
COc1cc(C(=O)Nc2cccc(-n3cnnn3)c2)cc(OC)c1OC,-0.4,-1.7,-12.6,3.9,1.3,15.1
COc1ccc(NS(=O)(=O)c2ccc(-c3coc(C)n3)cc2)cc1OC,5.4,63.4*,49.8*,19.7*,-17.5,-29.1
CC1(C2CC2)NC(=O)N(CC(=O)N2CCN(S(=O)(=O)c3ccc(F)c(F)c3)CC2)C1=O (stereo unspecified),-7.9,-3.7,-7.2,0.2,-4.3,-5.7
O=C(CCNC(=O)c1ccc([N+](=O)[O-])cc1)Nc1cccc(S(=O)(=O)N2CCCCCC2)c1,0.5,-9.3,-3.8,3.1,11.0,-4.3
C[C@@H]1CN([C@@H](C)CO)C(=O)CCCn2nncc2CO[C@@H]1CN(C)S(=O)(=O)c1cccs1,-10.4,-4.8,11.9,-0.1,-5.6,-11.4
O=C(Nc1cccc2c1CCCC2)c1cc(C2CCCCN2C(=O)c2cccs2)on1 (stereo unspecified),-7.8,-11.9,-18.7,0.4,-0.7,23.3
CN(C)c1ccc(C=C2SC(=S)N(Cc3ccco3)C2=O)cc1,20.4*,17.1,11.8,12.0,-15.9,-5.8
Cc1ccc([C@@H]2C[C@H]3[C@@H](CN2S(=O)(=O)c2ccc(C)cc2)C(=O)C[C@@H](c2ccc(Cl)cc2)N3S(=O)(=O)c2ccc(C)cc2)cc1,-1.5,1.8,-11.8,0.5,-1.4,15.8
Nc1ncnc2c1ncn2[C@@H]1O[C@H](COP(=O)(O)OP(=O)(O)OP(=O)(O)O)[C@@H](O)[C@H]1O,52.9*,-27.4,-0.7,36.7*,4.4,4.6
O=NN1CCN(c2ccncc2S(=O)(=O)N2CCCCC2)CC1,-0.7,-8.8,-5.6,1.0,8.7,18.9
COc1ccccc1-c1nc(SCC(=O)Nc2cc(C)on2)c2c(=O)n(C)c(=O)n(C)c2n1,-3.2,-9.8,-8.1,0.8,8.1,13.0
SMILES,M1 ag,CHRM1 antagonist,CHO-K1 Ca antag,M1 ag parental,M1 PAM,CHO-K1 Ca PAM
O=C(CCNC(=O)c1ccc(Br)cc1)NCCCSc1ccccc1,-3.0,-0.7,-3.1,0.3,3.3,13.3
CCN(CC)CC#CCOC(c1ccccc1)c1ccccc1,-5.5,94.3*,-14.9,0.8,-23.0,23.6
CCc1nc2ccc(C(=O)N(CC)CCN(C)C)cn2c1N(C)CCCc1ccccc1,-8.1,51.5*,-13.7,1.4,-33.6,0.7
CC(=O)N1CCN(C(=O)c2ccc(Cl)c(S(=O)(=O)N3CCc4ccccc43)c2)CC1,-3.5,-10.1,-16.5,1.1,8.8,8.2
Cn1c(SCC(=O)N2CCN(S(=O)(=O)c3ccccc3)CC2)nc2ccccc21,-4.9,8.3,-12.2,3.5,-10.7,-7.0
Cc1ccc2cc(C#N)c(SCC(=O)NNC(=O)Cc3ccccc3)nc2c1,3.2,-3.2,25.5*,-0.4,14.4,-15.5
CCN(Cc1ccccc1)C(=O)CN1C(=O)COc2ccc(S(=O)(=O)N3CCCCCC3)cc21,-1.7,13.2,-2.3,2.3,-6.9,8.8
O=C(NCC(c1ccco1)N1CCCCC1)C(c1ccccc1)c1ccccc1 (stereo unspecified),-7.8,77.9*,-10.5,0.1,-24.5,4.7
COc1ccc(NC(=O)COC(=O)Cc2ccc(-c3ccccc3)cc2)c(OC)c1,1.7,3.4,-24.7,5.0,-5.8,46.0*
COc1ccc(OC)c(NC(=O)COC(=O)c2c3c(nc4ccccc24)CCCC3)c1,-7.0,38.5*,-13.6,4.4,-18.7,-2.3
COc1ccccc1-n1c(-c2ccccc2)c[n+]2c1CCc1ccccc1-2,-9.9,59.3*,-1.8,0.8,-26.0,19.8
COc1ccc(CNC(=O)COC(=O)C2CCC(C(C)(C)C)CC2)cc1 (stereo unspecified),-2.8,-7.7,-22.0,4.5,-0.3,20.8
COc1ccc2c3c(cccc13)C(=O)CC2,119.0*,30.6,19.0,30.1*,-21.4,-12.4
CCC1CCCCN1CCCNC(=O)CC1Oc2ccc(C)cc2NC1=O (stereo unspecified),-14.0,41.3*,21.4,-0.2,-26.3,-9.7
O=C(Nc1ccc2nc(-c3cccs3)c(-c3cccs3)nc2c1)N1CCOCC1,-4.1,78.4*,-4.9,4.1,-21.4,13.6
CC(=O)Nc1ccc(S(=O)(=O)Nc2ccccc2N2CCOCC2)cc1Cl,-1.0,-0.4,1.5,1.7,1.8,-10.7

# Screening results deposited in PubChem by The Scripps Research Institute Molecular Screening Center.
